# Bioassay records (PubChem)
# Rows were chosen to be rich in hits. Some 4.6% of all compounds tested hit in one or more screens of this group.
# D1 agonist: Allosteric Agonists of the Human D1 Dopamine Receptor: qHTS; HEK293 T-REx D1 cells, calcium flux, agonist mode; activation, % at 2 µM; D(1A) dopamine receptor (Homo sapiens), P21728; AID 504660, 2011; hit rate 1% among 360,000; further: 0% is about no effect
# Target sequence (P21728 whole entry, looked up): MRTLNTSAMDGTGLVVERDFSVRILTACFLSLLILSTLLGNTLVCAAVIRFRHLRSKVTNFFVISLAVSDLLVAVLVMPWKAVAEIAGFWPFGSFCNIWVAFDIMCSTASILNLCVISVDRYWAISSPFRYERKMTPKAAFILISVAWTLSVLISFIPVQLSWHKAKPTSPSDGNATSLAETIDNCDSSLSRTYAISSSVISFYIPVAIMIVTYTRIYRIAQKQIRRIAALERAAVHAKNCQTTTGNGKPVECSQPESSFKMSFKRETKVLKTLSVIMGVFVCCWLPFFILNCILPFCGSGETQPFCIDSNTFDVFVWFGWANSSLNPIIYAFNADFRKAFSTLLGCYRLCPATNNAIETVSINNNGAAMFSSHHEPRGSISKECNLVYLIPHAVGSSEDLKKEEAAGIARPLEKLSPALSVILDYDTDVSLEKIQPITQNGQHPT
#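 Tetracycline-induced HEK293 TREx D1 cells, force-coupled to calcium signalling, were dye-loaded with a no-wash calcium kit. Compound was pin-added after a 10 s baseline. Fluorescence was read kinetically at 1 cycle/s for 180 s, with calcium rises flagged as agonism.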
# TRHR ag: qHTS for Small Molecule Agonists and Allosteric Enhancers of Human TRH Receptor: Primary Screen for Agonists; Thyrotropin-releasing hormone receptor (Homo sapiens), P34981; hit rate 0.18% among 360,000; TRHR cells, calcium flux fluo-8, FDSS agonist mode; activation, % at 2 µM; further: 0% is about no effect
#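 Fluo-8-loaded TRHR cells; 10 s baseline, compound added, kinetic Ca2+ fluorescence read 1/s, agonist mode.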
# D1 antagonist: Antagonist of Human D 1 Dopamine Receptor: qHTS. D(1A) dopamine receptor (Homo sapiens), P21728. activity change, negative = inhibition, % at 10 µM. HEK293 TREx D1 cells, calcium flux, dopamine EC80; active compounds read low. hit rate 3.2% among 360,000; in the data active means activity change below about -30%; further: on the % scale 0 is the no-effect control and ±100 the full control effect
#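 After overnight tetracycline induction at 30 C, force-coupled D1 HEK293 cells took up a no-wash calcium dye at room temperature. Compounds were added and monitored 180 s, and the response to EC80 dopamine was then recorded.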
# D1 potentiator: Potentiators of Human D1 Dopamine Receptor: qHTS; D(1A) dopamine receptor (Homo sapiens), P21728; HEK293 TREx D1 cells, calcium flux, dopamine EC20 potentiation; potentiation, % at 10 µM; hit rate 0.036% among 360,000; AID 504651, 2011; in the data active means potentiation above about 30%; further: 0% is about no effect
# TRHR PAM: qHTS for Small Molecule Agonists and Allosteric Enhancers of Human TRH Receptor: Primary Screen for Enhancers | Thyrotropin-releasing hormone receptor (Homo sapiens), P34981 | TRHR cells, fluo-8 calcium fluorescence, EC20 TRH enhancement | enhancement, % at 2 µM | hit rate 0.66% among 360,000 | AID 493056, 2011; in the data active means enhancement above about 30%; further: 0% is about no effect
#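 TRHR-expressing cells loaded with fluo-8 calcium dye were read kinetically (ex 480/em 530) during compound addition, then stimulated with an EC20 of TRH (10 nM final). Enhancement of the Gq-mediated intracellular calcium response was scored.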
# Starred values were filed as active, the others as inactive; x = not tested or not shown; ! = a repeat was not active. Unless noted, no stated cut-off is given here; in the data, active means activation above about 30%; inactive means the rest.
SMILES,D1 agonist,TRHR ag,D1 antagonist,D1 potentiator,TRHR PAM
CCOC(=O)NC(=O)c1cn(Nc2ncc(Cl)cc2C(F)(F)F)c(=O)[nH]c1=O,2.2,0.2,-43.6*,-1.6,3.5
Cc1ccccc1-c1nc(CN2CCC(C(=O)NC(C)C)CC2)c(C)o1,3.1,-0.5,2.3,-0.1,7.7
CCCCn1nc(C(=O)NCC(c2cccs2)N2CCOCC2)c2ccccc2c1=O (stereo unspecified),12.3,-0.2,5.3,x,-5.3
CC(/C=C\c1cccnc1)=C/C(=O)O,3.0,0.9,-62.0*!,-10.2,-3.3
O=C(O)CCCNC(=O)CCCn1nnc2ccccc2c1=O,-0.2,0.6,5.1,-1.6,31.9*
Cc1ccccc1-c1csc2ncnc(Sc3nnnn3C)c12,-0.8,-1.4,2.2,7.6,-0.7
O=C(Nc1ccc2c(c1)CCCN2C(=O)c1cccs1)c1cccc(C(F)(F)F)c1,1.4,0.5,-58.0*,-0.8,-3.7
CCOc1cccc(-c2c(C(=O)N/N=C/c3ccsc3)nnn2-c2nonc2N)c1,72.4*,2.9,45.3,29.5,29.2
O=C(COC(=O)c1ccccc1O)NCCCc1ccccc1,1.8,-0.5,-34.3*,-6.1,-0.4
COc1ccc(Cl)cc1N/C(N)=N/c1nc(C)cc(=O)[nH]1,1.0,-0.4,-19.7,-3.5,-2.9
COc1ccc(CNC(=O)C2CCN(S(=O)(=O)c3ccc(C)cc3)CC2)cc1,0.6,-0.7,-0.7,3.5,0.2
COC(=O)CC1Oc2ccc(Cl)cc2-n2cc(-c3ccc(C)cc3)nc21 (stereo unspecified),1.6,-1.4,-2.3,-3.6,6.7
COc1ccccc1/C=C\C(=O)NCC(=O)N/N=C(/C)c1cccc([N+](=O)[O-])c1,-1.3,-0.2,-64.9*,-1.6,-0.9
COc1ccc(-n2ncc3c(NC4CCCC4)ncnc32)cc1,-2.1,0.1,-2.3,0.5,-3.8
Cc1ccc(S(=O)(=O)N2CCN(C(=O)CCCOc3cccc(C)c3)CC2)cc1,0.7,-0.5,-38.8*,-0.2,1.5
CN(Cc1ccccc1)CC(O)COc1ccc(CNCc2ccc(Cl)s2)cc1 (stereo unspecified),54.4*,9.2,-40.7*,-5.2,-2.8
COc1ccc(C)cc1N/C(N)=N/c1nc(C)cc(C)n1,11.0,3.5,-74.5*,-6.5,2.3
O=C(NC1CCCC1)C(c1ccncc1)N(C(=O)Cc1cccs1)c1cccc(F)c1 (stereo unspecified),1.1,-0.6,-31.5*,-3.6,1.1
Cc1ccccc1N1CCN(C(=O)CN2C(=O)c3ccccc3C2=O)CC1,4.6,-0.4,-20.2,-6.8,-0.3
CCOC(=O)c1c(C)[nH]c(C)c1S(=O)(=O)N1CCC(C(=O)Nc2ccccc2CC)CC1,-0.1,-0.3,-36.9*,2.8,1.2
CCOc1ccc2[nH]c(=O)c(CN(Cc3cccs3)Cc3nnnn3C(C)(C)C)cc2c1,1.1,-0.7,-30.1*,-0.1,-4.2
S=C(NCc1ccc2c(c1)OCO2)Nc1ccc2nsnc2c1,34.1*,1.6,-33.1*,-6.9,-1.5
CCOc1cccc(C2c3[nH]c4ccccc4c3CCN2C(=O)Cc2cccc(OCC)c2OCC)c1 (stereo unspecified),4.7,-0.2,12.7,3.5,-3.7
O=C(/C=C/c1ccco1)NC(=S)Nc1cccc([N+](=O)[O-])c1,4.0,-0.6,-21.6,-4.5,32.3*
Cc1sc2nc(CSc3ccccc3)nc(N3CCN(C)CC3)c2c1C,4.2,0.8,-41.7*,-10.2,4.2
SMILES,D1 agonist,TRHR ag,D1 antagonist,D1 potentiator,TRHR PAM
CCc1nn2c(=O)cc(COC(=O)c3ccc(NC(=O)COc4ccccc4C)cc3)nc2s1,0.9,0.2,10.3,-0.9,4.8
CCCCN1C(=O)C(O)(CC(=O)c2ccc(C(C)(C)C)cc2)c2ccccc21 (stereo unspecified),27.7,-1.5,-48.9*,-5.3,1.8
O=C(CCn1cccc1)N1CCc2ccccc21,-1.5,0.2,-30.9*,-6.0,0.7
Cc1cccc(Cn2nnc(C(=O)Nc3cc(C)ccc3C)c2N)c1,10.2,0.2,15.1,3.4,-10.4
O=C(Cc1csc(-c2ccc(F)cc2)n1)Nc1cccc(S(=O)(=O)NC2=NCCC2)c1,0.8,0.1,-30.3*,-15.4,8.1
O=C(C1CCC1)N1CCc2cc(S(=O)(=O)NCCc3ccccc3)ccc21,12.4,-2.0,-13.7,1.3,1.3
COc1ccc(CCNCc2ccccc2N2CCCC2)cc1,0.8,-0.6,10.1,1.9,-4.8
C=C(C)c1cccc(C(C)(C)NC(=O)Nc2ccc(C)cn2)c1,30.1*,1.9,14.4,-2.9,-8.0
COC(=O)[C@@]12OC[C@]34[C@H]([C@@H](O)[C@@H]1O)[C@@]1(C)C(=O)C(O[C@@H]5OC(CO)[C@@H](O)[C@@H](O)[C@@H]5O)=C[C@@H](C)[C@@H]1C[C@H]3OC(=O)[C@H](OC(=O)/C=C(\C)C(C)(C)OC(C)=O)[C@@H]24 (stereo partly specified),1.3,0.6,7.9,6.0,2.0
CC(C)c1ccc(C(=O)NCCCN2CCOCC2)cc1,3.1,-0.1,-18.8,-0.8,-3.5
COc1ccccc1Nc1sc(C(=O)c2ccc3c(c2)OCO3)c(N)c1S(=O)(=O)c1ccccc1,3.8,0.7,16.0,-1.4,-3.0
Cc1ccc(C)c(NC(=O)CSc2nnc(-c3ccco3)o2)c1,0.7,-0.3,6.4,-1.7,32.2*
COc1ccc(C2CC(c3ccccc3)=NN2C(=O)COC(=O)c2cccnc2)cc1 (stereo unspecified),3.9,-0.5,-6.4,-4.6,37.4*
O=C(CSc1nnc(NC(=O)NC2CCCCC2)s1)Nc1ccccc1F,-1.8,-0.3,x,-1.0,10.6
COc1ccccc1-c1cnn2c(NC3CCCC3)cc(C)nc12,1.5,-0.2,7.8,1.0,-6.7
CCOC(=O)c1ccccc1NC(=O)N(Cc1ccc(C)cc1)Cc1cccn1-c1nnc(N2CCCC2=O)s1,1.0,0.5,11.3,4.5,-5.4
COc1ccccc1NC(=O)Cn1nnc(-c2ccccc2NS(=O)(=O)c2ccccc2)n1,3.5,0.2,-15.3,1.5,0.5
O=C(NCCN1CCN(c2cccc(Cl)c2)CC1)Nc1ccccc1,6.9,-0.4,-6.1,-4.4,10.5
O=C(COc1ccccc1)Nc1ccc2nc(SCCOc3ccccc3)sc2c1,6.8,1.6,-30.6*,3.4,-0.9
CCn1c(=O)cc(SCC(=O)Nc2cc(Cl)ccc2OC)c2ccccc21,3.6,0.1,4.1,5.8,6.7
CCOCN(C(=O)Cn1cnc2cc(C)c(C)cc21)c1c(C)cccc1CC,6.7,-0.4,1.9,0.5,-2.8
CCOC(=O)NC1c2ccccc2Oc2ccccc21,-0.4,-1.4,-33.2*,-1.9,-1.1
